In the library only some 6.5% were active in any assay of this set; here they are far more common.
HT1080 IDH1KD tx – kills HT-1080 cells with IDH1 knockdown; HT-1080 IDH1 knockdown viability, ATP luminescence, 48 h; Potency, µM (top dose mostly 46.1 µM), without a hit: at the highest dose activity, negative = toxicity, most hits filed as cytotoxic; 2% of 360,000 active;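 further: potency means the concentration at half of the fitted maximal effect; 0% = DMSO wells and -100% = cell-free medium wells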
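Using the IDH1-knockdown HT-1080 line run in the same batch and compound series as the NT line, viability after 48 h at 37 °C was determined by CellTiter-Glo luminescence and expressed as % activity.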
Giardia kill – kills Giardia lamblia | Giardia lamblia trophozoite viability | activity change, % at 7.66 µM, hits read low | 0.15% of 340,000 active; in the data active means activity change below about -80%; inconclusive means between about -30% and that limit;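 further: parasites exposed to compound for two days anaerobically before the ATP read; on the % scale 0 is the no-effect control and ±100 the full control effect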
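Giardia trophozoites, 100 cells per well, were exposed to compounds for 48 hrs at 37 deg C under anaerobic conditions; viability was then read as ATP content by bioluminescence after 15-30 min at room temperature.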
HepG2 viability – kills HepG2 cells in TGF-b inhibitor counter-screen; HepG2 CAGA-GFP viability, ATP luminescence, 18 h; Potency, µM (doses to about 46.1 µM), for the others: top-dose activity change, negative = cytotoxicity, usual class: cytotoxic; 0.76% of 410,000 active; further: potency means the concentration at half of the fitted maximal effect
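HepG2 CAGA-GFP cells (1000/well, DMEM with 1% FBS) received compound, then TGF-beta at 500 pg/mL final, and were incubated 18 hours at 37 degrees C. Viability was read by CellTiter-Glo luminescence. Media-only wells were set as complete cell-killing and DMSO as no toxicity.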
HT1080-NT tox – kills 2HG-producing HT-1080-NT fibrosarcoma cells; Potency, µM (top dose mostly 46.1 µM), without a hit: at the top dose activity, negative = less viability, hits mostly cytotoxic; 1.6% of 360,000 active; HT-1080-NT fibrosarcoma viability, CellTiter-Glo ATP luminescence, 48 h; AID 686970;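 further: NT is the 2HG producing partner of a matched IDH1 knockdown line; potency means the concentration at half of the fitted maximal effect; 0% = DMSO-treated cells and -100% = media-only wells without cells; nearly all actives have a fitted effect of over 55% in size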
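Viability by CellTiter-Glo luminescence after 48 h compound exposure at 37C of HT-1080-NT cells (750/well, RPMI, 5% FBS). % activity scaled between DMSO wells and medium-only wells, then curve-fitted and categorized by curve class.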
TGFb SMAD3 inh – inhibitors of TGF-b signaling; HepG2 CAGA-GFP TGF-b/SMAD3 reporter, GFP fluorescence, 18 h; TGF-beta stimulated, 500 pg/mL final; Potency, µM (highest dose often 46.1 µM), for the others: at the highest dose activity, negative = inhibition, most hits filed as inhibitors; 1.2% of 410,000 active; AID 588855; further: potency means the concentration at half of the fitted maximal effect; on the % scale 0 is the no-effect control and ±100 the full control effect; nearly all actives have a fitted effect of over 65% in size
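Per well, imaged GFP fluorescence of HEPG2 CAGA-GFP cells gives the signal; cells get compound, then TGF-beta (500 pg/mL final), 18 h at 37 degrees C; %Activity versus -TGF-beta and +DMSO controls.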
IL-1B inflam inh – blocks inflammasome-driven IL-1 beta release. THP-1 LPS/ATP IL-1B secretion, AlphaLISA, 16 h; hits give low values. activity change, % at 57.5 µM. 4.7% of 360,000 active. AID 743279; in the data active means activity change below about -50%; inconclusive means mostly about -30% to -49%; further: on the % scale 0 is the no-effect control and ±100 the full control effect
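THP-1 cells pretreated 1 hr with compounds (up to 57.5 uM final), then stimulated with LPS (250 ng/mL final) plus ATP (1.25 mM final); secreted IL-1B measured by AlphaLISA after 16 hr, decreased signal indicating inhibition.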
* marks the source's active call; other numbers are inactive results; [ ] = dose if it differs, or a comment. Unless noted, the call rests on the fitted dose curve; in most records, active means well fitted curve in the direction sought with a large enough effect; inconclusive means small, poorly fitted or top-dose-only effect, or another doubt; inactive means no such curve, though single readings can be large; an effect the other way counts as inactive or inconclusive.

How did O=C(Nc1csc(Cc2c(Cl)cccc2Cl)n1)NN1CCOCC1 do in these assays?
HT1080 IDH1KD tx: -1.2%; Giardia kill: -2.4; HepG2 viability: -1.3%; HT1080-NT tox: -29.2%; TGFb SMAD3 inh: -11.1%; IL-1B inflam inh: -84.2*

Results for Fc1ccc2nc(Nc3nc4c(F)cc(F)cc4s3)sc2c1 ?
HT1080 IDH1KD tx: -7.3%; Giardia kill: -7.4; HepG2 viability: -6.1%; HT1080-NT tox: -7.3%; TGFb SMAD3 inh: inconclusive; IL-1B inflam inh: -60.8*

How did COc1cc2c(cc1OC)CN(C(=O)c1ccc(Br)o1)CC2 do in these assays?
HT1080 IDH1KD tx: 8.8%; Giardia kill: 0.1; HepG2 viability: 14.1%; HT1080-NT tox: 9.0%; TGFb SMAD3 inh: -14.1%; IL-1B inflam inh: -3.0

Results for CCN1C(=O)[C@H]2[C@@H](c3ccc(-c4ccccc4)c(OC)c3)N[C@@](Cc3ccccc3)(C(=O)OC)[C@H]2C1=O ?
HT1080 IDH1KD tx: -7.6%; Giardia kill: 16.1; HepG2 viability: 29.6%; HT1080-NT tox: -3.7%; TGFb SMAD3 inh: 2.8%; IL-1B inflam inh: 15.7

How did Cc1ccc(S(=O)(=O)CCc2nnc(N)s2)cc1C do in these assays?
HT1080 IDH1KD tx: 5.4%; Giardia kill: 4.3; HepG2 viability: 1.2%; HT1080-NT tox: -5.4%; TGFb SMAD3 inh: -1.4%; IL-1B inflam inh: 20.6

Results for O=C(Cn1cc(SCc2cccc(C(F)(F)F)c2)c2ccccc21)N1CCCCCC1 ?
HepG2 viability: -14.3%; TGFb SMAD3 inh: inconclusive

What do the screens show for `Cc1ccc(-n2ncc3c(SCc4ccccn4)ncnc32)c(C)c1`?
HT1080 IDH1KD tx: inconclusive; Giardia kill: -4.9; HepG2 viability: -18.2%; HT1080-NT tox: inconclusive; TGFb SMAD3 inh: 2.8%; IL-1B inflam inh: -69.2*

How did O=C(NNC(=O)C1CCN(Cc2ccccc2)CC1)c1cccs1 do in these assays?
HT1080 IDH1KD tx: 5.3%; Giardia kill: -3.9; HepG2 viability: -2.9%; HT1080-NT tox: -1.7%; TGFb SMAD3 inh: 7.9%; IL-1B inflam inh: 16.7

How did COc1c(C)cc(C(O)c2ncc(-c3ccc(C(F)(F)F)cc3)[nH]2)cc1C (configuration not stated) do in these assays?
HT1080 IDH1KD tx: 16.4µM*; HepG2 viability: -46.2%; HT1080-NT tox: inconclusive; TGFb SMAD3 inh: inconclusive; IL-1B inflam inh: 18.2

Results for C[C@H]1O[C@@H](O[C@H]2[C@@H](O)C[C@H](O[C@H]3[C@@H](O)C[C@H](O[C@H]4CC[C@@]5(C)[C@H](CC[C@@H]6[C@@H]5C[C@@H](O)[C@]5(C)[C@@H](C7=CC(=O)OC7)CC[C@]65O)C4)O[C@@H]3C)O[C@@H]2C)C[C@H](O)[C@@H]1O ?
HT1080 IDH1KD tx: 0.0366µM*; Giardia kill: 42.3; HepG2 viability: -56.4%; HT1080-NT tox: 0.231µM*; TGFb SMAD3 inh: inconclusive; IL-1B inflam inh: -62.7*

What do the screens show for `CSc1cccc(NC(=S)N2CCCN(Cc3cccc(Cl)c3)C2)c1`?
HT1080 IDH1KD tx: inconclusive; Giardia kill: -3.0; HepG2 viability: -140.7%; HT1080-NT tox: inconclusive; TGFb SMAD3 inh: inconclusive; IL-1B inflam inh: -82.3*

What do the screens show for `CCCCCN(C(=O)CCC(=O)OCC(=O)c1ccc(C(C)CC)cc1)c1c(N)n(CCCC)c(=O)[nH]c1=O` (configuration not stated)?
HT1080 IDH1KD tx: -14.5%; Giardia kill: 5.2; HepG2 viability: -25.7%; HT1080-NT tox: inconclusive; TGFb SMAD3 inh: -6.2%; IL-1B inflam inh: -67.8*

How did CCC1N=C(SC)NC(C)=C1C(=O)c1ccccc1 (configuration not stated) do in these assays?
HT1080 IDH1KD tx: -4.5%; Giardia kill: 11.6; HepG2 viability: 6.4%; HT1080-NT tox: -2.3%; TGFb SMAD3 inh: 7.5%; IL-1B inflam inh: -3.1

Results for CCNC(=S)Nc1cc(OCC)c(N2CCOCC2)cc1OCC ?
HT1080 IDH1KD tx: 26.8%; Giardia kill: 23.4; HepG2 viability: -5.7%; HT1080-NT tox: 22.1%; TGFb SMAD3 inh: -1.1%; IL-1B inflam inh: 15.3

Results for Cc1ccccc1N1CCN(C(=O)C2CCC(=O)N(C3CCCC3)C2)CC1 (configuration not stated) ?
HT1080 IDH1KD tx: 8.8%; Giardia kill: 5.6; HepG2 viability: -6.8%; HT1080-NT tox: 4.4%; TGFb SMAD3 inh: -7.4%; IL-1B inflam inh: 33.2

How did CCCCn1c(N)c(N(CCC(C)C)C(=O)COC(=O)c2ccc([N+](=O)[O-])s2)c(=O)[nH]c1=O do in these assays?
HT1080 IDH1KD tx: inconclusive; Giardia kill: 8.0; HepG2 viability: -40.9%; HT1080-NT tox: 0.4%; TGFb SMAD3 inh: inconclusive; IL-1B inflam inh: -73.9*

What do the screens show for `O=S1(=O)CCOC[C@H](CC2CCCCC2)N1Cc1cccc(Cl)c1`?
HT1080 IDH1KD tx: 0.3%; Giardia kill: 0.4; HepG2 viability: -5.1%; HT1080-NT tox: -26.5%; TGFb SMAD3 inh: 15.8µM*; IL-1B inflam inh: 14.8

How did COc1ccc(CNC(=O)CN2CCN(C(c3ccccc3)c3ccccc3)CC2)cc1 do in these assays?
HT1080 IDH1KD tx: -0.8%; Giardia kill: 13.4; HepG2 viability: -4.6%; HT1080-NT tox: -13.7%; TGFb SMAD3 inh: -15.4%; IL-1B inflam inh: -64.3*

How did CC(C)(C)NC(=O)C(c1ccccn1)N(C(=O)C1CSC(=O)C1)c1ccc(F)cc1 (configuration not stated) do in these assays?
HT1080 IDH1KD tx: 4.7%; Giardia kill: -5.5; HepG2 viability: 0.5%; HT1080-NT tox: 3.7%; TGFb SMAD3 inh: inconclusive; IL-1B inflam inh: 15.7

Results for Cc1cc(Nc2ccc([N+](=O)[O-])cc2)nc2ccccc12 ?
HT1080 IDH1KD tx: inconclusive; Giardia kill: -4.9; HepG2 viability: 2.1%; HT1080-NT tox: inconclusive; TGFb SMAD3 inh: -9.1%; IL-1B inflam inh: 0.0

How did COc1ccc2cc(/C=C3\SC(=S)NC3=O)c(N3CCOCC3)nc2c1 do in these assays?
HT1080 IDH1KD tx: inconclusive; Giardia kill: -12.6; HepG2 viability: 6.0%; HT1080-NT tox: -12.4%; TGFb SMAD3 inh: 0.0%; IL-1B inflam inh: -68.9*

What do the screens show for `CCc1ccc(C(C(=O)NCc2ccc(OC)cc2)N(CCOC)C(=O)Cc2cccs2)cc1` (configuration not stated)?
HT1080 IDH1KD tx: -25.4%; Giardia kill: 6.4; HepG2 viability: -28.4%; HT1080-NT tox: inconclusive; TGFb SMAD3 inh: inconclusive; IL-1B inflam inh: -54.9*

Results for Cc1nc(-c2nc(C(=O)NNS(C)(=O)=O)cs2)cs1 ?
HT1080 IDH1KD tx: 6.3%; Giardia kill: -7.4; HepG2 viability: 1.9%; HT1080-NT tox: 0.3%; TGFb SMAD3 inh: 3.0%; IL-1B inflam inh: 19.2

Source: PubChem BioAssay
